Measurements: PubChem BioAssay (EPA / NIEHS)
More than one record can exist for a structure, and the calls need not agree. Calls of active or inactive are those of the source. Rule for the calls: active = hit-call score of the fitted dose curve at least 0.9, where 1 is the maximum; inactive = score below 0.9.

How the values were obtained:
Conditions in all cases: mRNA level, 48 h; actives raise or lower the signal
[1] = read-out: Cytochrome P450 (CYP24A1), CYP24A1 (gene 1591); assay: LTEA_HepaRG_CYP24A1: Life Technologies and Expression Analysis (LTEA) Assay for Cytochrome P450 (CYP24A1) using HepaRG (AID 2283478)
How it was run: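 mRNA of CYP24A1 quantified by TaqMan qRT-PCR (ACTB/GAPDH/POLR2A normalization) after 48 h chemical exposure of HepaRG cells, top concentration 100 uM, half-log steps, 0.5% DMSO vehicle, duplicates. Curves fitted bidirectionally against DMSO baseline.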

[2] = read-out: Cytochrome P450 (CYP1A2), CYP1A2 (gene 1544); assay: LTEA_HepaRG_CYP1A2: Life Technologies and Expression Analysis (LTEA) Assay for Cytochrome P450 (CYP1A2) using HepaRG (AID 2283479)
How it was run: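 CYP1A2 transcript measured by TaqMan qRT-PCR against three housekeeping genes after 48-hour chemical exposure of HepaRG cells. Eight-point half-log series topping at 100 uM in 0.5% DMSO, duplicates; gain or loss fitted relative to vehicle.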

[3] = read-out: cysteine-aspartic acid protease (CASP8), CASP8 (gene 841); assay: LTEA_HepaRG_CASP8: Life Technologies and Expression Analysis (LTEA) Assay for cysteine-aspartic acid protease (CASP8) using HepaRG (AID 2283480)
How it was run: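 qRT-PCR readout of CASP8 mRNA, normalized to three housekeeping genes, after 48 h chemical exposure of HepaRG cells; 8-point half-log series, top 100 uM, 0.5% DMSO vehicle. Bidirectional curve fitting against DMSO baseline.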

[4] = read-out: Cytochrome P450 (CYP2B6), CYP2B6 (gene 1555); assay: LTEA_HepaRG_CYP2B6: Life Technologies and Expression Analysis (LTEA) Assay for Cytochrome P450 (CYP2B6) using HepaRG (AID 2283481)
How it was run: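 CYP2B6 transcript level quantified by qRT-PCR against three housekeeping genes, fitted bidirectionally relative to DMSO. HepaRG cultures received chemicals for 48 h, 8-point half-log series from 100 uM in 0.5% DMSO, duplicate wells, serum-free induction medium.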

[5] = read-out: Cytochrome P450 2C19 (Homo sapiens) (UniProt P33261); assay: LTEA_HepaRG_CYP2C19: Life Technologies and Expression Analysis (LTEA) Assay for CYP2C19 using HepaRG (AID 2283482)
How it was run: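 CYP2C19 transcript levels by qRT-PCR, normalized to three housekeeping genes, in HepaRG cells after 48 h chemical exposure. Eight-point half-log series topping at 100 uM, 0.5% DMSO vehicle. Increases and decreases both fitted against DMSO.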

CYP2C8 (gene 1558) = assay: LTEA_HepaRG_CYP2C8: Life Technologies and Expression Analysis (LTEA) Assay for CYP2C8 using HepaRG (AID 2283483)
How it was run: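 HepaRG (human liver line), 48 h chemical exposure, 8-pt half-log series from 100 uM, 0.5% DMSO vehicle. Readout: CYP2C8 transcript by qRT-PCR, housekeeping-normalized. Bidirectional fit vs DMSO baseline.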

CYP2C9 (gene 1559) = assay: LTEA_HepaRG_CYP2C9: Life Technologies and Expression Analysis (LTEA) Assay for CYP2C9 using HepaRG (AID 2283484)
How it was run: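 HepaRG, 48 h dosing, 8-pt half-log series, top 100 uM, 0.5% DMSO vehicle. Read-out: CYP2C9 transcript by TaqMan qRT-PCR, housekeeping-normalized (ACTB/GAPDH/POLR2A). Gain or loss fitted vs DMSO baseline.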

CYP2E1 (gene 1571) = assay: LTEA_HepaRG_CYP2E1: Life Technologies and Expression Analysis (LTEA) Assay for CYP2E1 using HepaRG (AID 2283485)
How it was run: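 CYP2E1 transcript measured by Fluidigm qRT-PCR against three housekeeping genes in human HepaRG cells treated 48 h (top 100 uM, half-log steps, 0.5% DMSO vehicle). Gain or loss fitted relative to DMSO baseline.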

CYP4A11 (gene 1579) = assay: LTEA_HepaRG_CYP4A11: Life Technologies and Expression Analysis (LTEA) Assay for CYP4A11 using HepaRG (AID 2283486)
How it was run: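 Readout is CYP4A11 transcript level by qRT-PCR, normalized to three housekeeping genes and fitted bidirectionally against 0.5% DMSO. Human HepaRG cells were treated 48 h, in duplicate, with an 8-point half-log series topping at 100 uM.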

Caspase-3 (Homo sapiens) = Caspase-3 (Homo sapiens) (UniProt P42574); assay: LTEA_HepaRG_CASP3: Life Technologies and Expression Analysis (LTEA) Assay for cysteine-aspartic acid protease (CASP3) using HepaRG (AID 2283477)
How it was run: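 Expression of CASP3 was quantified by TaqMan qRT-PCR against three housekeeping genes (ACTB, GAPDH, POLR2A), bidirectionally versus 0.5% DMSO. HepaRG cultures received compounds in duplicate, top 100 uM with half-log steps, for 48 h in serum-free induction medium.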

Measured: AC50

Chain of Caspase-3 (Homo sapiens) (P42574 whole entry, looked up): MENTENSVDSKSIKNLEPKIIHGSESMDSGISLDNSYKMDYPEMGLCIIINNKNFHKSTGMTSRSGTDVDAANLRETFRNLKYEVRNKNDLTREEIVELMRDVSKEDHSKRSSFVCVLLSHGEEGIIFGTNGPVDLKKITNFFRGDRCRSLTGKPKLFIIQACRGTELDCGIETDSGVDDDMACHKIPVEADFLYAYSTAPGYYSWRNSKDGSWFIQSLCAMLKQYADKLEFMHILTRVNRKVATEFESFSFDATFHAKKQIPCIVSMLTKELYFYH
Chain of Cytochrome P450 2C19 (Homo sapiens) (P33261 whole entry, looked up): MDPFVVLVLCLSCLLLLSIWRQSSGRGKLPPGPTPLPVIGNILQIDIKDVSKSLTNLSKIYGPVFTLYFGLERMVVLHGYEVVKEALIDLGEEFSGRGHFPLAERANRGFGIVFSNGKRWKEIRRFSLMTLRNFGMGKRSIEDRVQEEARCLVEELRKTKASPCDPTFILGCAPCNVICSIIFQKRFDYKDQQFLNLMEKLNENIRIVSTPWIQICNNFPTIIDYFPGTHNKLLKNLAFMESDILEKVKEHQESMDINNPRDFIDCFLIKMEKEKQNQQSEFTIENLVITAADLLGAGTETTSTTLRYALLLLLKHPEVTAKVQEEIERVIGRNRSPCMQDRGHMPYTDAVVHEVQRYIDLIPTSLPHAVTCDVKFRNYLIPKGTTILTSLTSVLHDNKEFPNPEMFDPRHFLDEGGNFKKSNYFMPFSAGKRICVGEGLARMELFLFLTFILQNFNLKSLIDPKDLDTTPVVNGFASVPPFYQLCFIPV

CNC(=O)ON=C(SC)C(=O)N(C)C
active: [3] 0.369 µM | CYP2C8 (gene 1558) 0.0994 µM
not listed: Caspase-3 (Homo sapiens)
inactive: all other assays above

CCc1cccc(CC)c1N(COC)C(=O)CCl
active: [4] 50 µM
inactive: all other assays above

CC(COc1ccc(Oc2ccccc2)cc1)Oc1ccccn1 (stereo unspecified)
active: [2] 13.1 µM | [4] 3.68 µM | CYP2E1 (gene 1571) 35.7 µM | CYP4A11 (gene 1579) 12.5 µM
inactive: all other assays above

CN(C)[C@@H]1C(=O)C(C(N)=O)=C(O)[C@@]2(O)C(=O)C3=C(O)c4c(O)cccc4[C@@](C)(O)[C@H]3[C@H](O)[C@@H]12
inactive: [1] | [2] | [3] | [4] | [5] | CYP2C8 (gene 1558) | CYP2C9 (gene 1559) | CYP2E1 (gene 1571) | CYP4A11 (gene 1579)
active: [4] 10 µM | CYP2E1 (gene 1571) 50 µM | CYP4A11 (gene 1579) 38.6 µM

CCOP(=S)(OCC)OC(Cl)C(Cl)(Cl)Cl (stereo unspecified)
active: [4] 24 µM
not listed: Caspase-3 (Homo sapiens)
inactive: all other assays above

CCOP(=S)(OCC)Oc1cc(C)nc(C(C)C)n1
active: [2] 29.3 µM | [4] 2.5 µM | [5] 16.1 µM | CYP2E1 (gene 1571) 9.92 µM
inactive: all other assays above

CCc1cccc(C)c1N(C(=O)CCl)C(C)COC (stereo unspecified)
active: [4] 14.2 µM | [5] 16 µM | CYP2E1 (gene 1571) 50 µM
not listed: CYP2C8 (gene 1558)
inactive: all other assays above

Nc1c(Cl)cc([N+](=O)[O-])cc1Cl
active: Caspase-3 (Homo sapiens) 17.3 µM | [2] 13 µM | [3] 50 µM | [4] 11.8 µM | [5] 85 µM | CYP2C8 (gene 1558) 78.4 µM | CYP2C9 (gene 1559) 63.8 µM | CYP2E1 (gene 1571) 40.4 µM | CYP4A11 (gene 1579) 67.4 µM
inactive: [1]

CC(C)[C@H](C(=O)O[C@H](C#N)c1cccc(Oc2ccccc2)c1)c1ccc(Cl)cc1
active: [2] 37.3 µM | [4] 20.8 µM | [5] 34.2 µM | CYP2E1 (gene 1571) 50 µM
not listed: CYP2C8 (gene 1558)
inactive: all other assays above

CC(=NC#N)N(C)Cc1ccc(Cl)nc1
active: [4] 50 µM | CYP2C8 (gene 1558) 50 µM
inactive: all other assays above

CC1=NNC(=O)N(/N=C/c2cccnc2)C1
active: [2] 6.84 µM
inactive: all other assays above

Nc1nc(N)nc(NC2CC2)n1
not listed: Caspase-3 (Homo sapiens)
inactive: all other assays above

CN(C)NC(=O)CCC(=O)O
inactive: all assays above

C[N+]1(C)CCCCC1
inactive: all assays above

CCC(CC)Nc1c([N+](=O)[O-])cc(C)c(C)c1[N+](=O)[O-]
active: [4] 13.1 µM | [5] 6.35 µM | CYP2E1 (gene 1571) 64.7 µM
inactive: all other assays above

C=C(C)[C@H]1Cc2c(ccc3c2O[C@@H]2COc4cc(OC)c(OC)cc4[C@@H]2C3=O)O1
inactive: Caspase-3 (Homo sapiens) | [1] | [3]
active: [2] 0.679 µM | [4] 0.5 µM | [5] 2.75 µM | CYP2C8 (gene 1558) 1.36 µM | CYP2C9 (gene 1559) 3.67 µM | CYP2E1 (gene 1571) 0.591 µM | CYP4A11 (gene 1579) 0.838 µM

Cc1ccn2nc(S(=O)(=O)Nc3c(F)cccc3F)nc2n1
inactive: all assays above

CSc1nnc(C(C)(C)C)c(=O)n1N
active: [4] 14.6 µM | [5] 9.92 µM | CYP2E1 (gene 1571) 23.2 µM
inactive: all other assays above

COP(=O)(NC(C)=O)SC (stereo unspecified)
not listed: [2]
inactive: all other assays above

C#CC(C)(C)NC(=O)c1cc(Cl)cc(Cl)c1
active: [2] 50 µM | [4] 8.65 µM | [5] 20.2 µM | CYP2E1 (gene 1571) 26.1 µM
inactive: all other assays above

C[Si](Cn1cncn1)(c1ccc(F)cc1)c1ccc(F)cc1
active: [2] 85.6 µM | [4] 68.8 µM | [5] 80.1 µM | CYP2C8 (gene 1558) 71.8 µM | CYP2C9 (gene 1559) 35.5 µM | CYP2E1 (gene 1571) 19.4 µM | CYP4A11 (gene 1579) 25.9 µM
inactive: Caspase-3 (Homo sapiens) | [1] | [3]

COP(=O)(OC)SCn1c(=O)oc2cc(Cl)cnc21
active: [4] 50 µM | [5] 50 µM | CYP2C9 (gene 1559) 36.9 µM | CYP4A11 (gene 1579) 36.2 µM
inactive: all other assays above

Cc1cc(C2CC2)nc(Nc2ccccc2)n1
active: [2] 91.5 µM | [4] 18 µM
inactive: all other assays above

FC(F)C(F)(F)OCC(Cn1cncn1)c1ccc(Cl)cc1Cl (stereo unspecified)
inactive: [1] | [3]
active: Caspase-3 (Homo sapiens) 82 µM | [2] 28.6 µM | [4] 31.7 µM | [5] 34.8 µM | CYP2C8 (gene 1558) 24.6 µM | CYP2C9 (gene 1559) 38.1 µM | CYP2E1 (gene 1571) 16.1 µM | CYP4A11 (gene 1579) 28.8 µM

CCC(=O)Nc1ccc(Cl)c(Cl)c1
active: [2] 33 µM | [4] 12.6 µM | [5] 32.7 µM | CYP2E1 (gene 1571) 50 µM | CYP4A11 (gene 1579) 50 µM
inactive: all other assays above

CSC1=N[C@@](C)(c2ccccc2)C(=O)N1Nc1ccccc1
inactive: Caspase-3 (Homo sapiens) | [1] | [3]
active: [2] 25.4 µM | [4] 30.8 µM | [5] 38.1 µM | CYP2C8 (gene 1558) 34.6 µM | CYP2C9 (gene 1559) 33.8 µM | CYP2E1 (gene 1571) 20.9 µM | CYP4A11 (gene 1579) 27.1 µM

CCOP(=O)(NC(C)C)Oc1ccc(SC)c(C)c1 (stereo unspecified)
active: [4] 22.5 µM | [5] 50 µM | CYP2E1 (gene 1571) 34.3 µM | CYP4A11 (gene 1579) 22.4 µM
inactive: all other assays above

CCCOCC(=Nc1ccc(Cl)cc1C(F)(F)F)n1ccnc1
inactive: Caspase-3 (Homo sapiens) | [1] | [2] | [3]
active: [4] 30.4 µM | [5] 32.5 µM | CYP2C8 (gene 1558) 25.7 µM | CYP2C9 (gene 1559) 20.3 µM | CYP2E1 (gene 1571) 13.2 µM | CYP4A11 (gene 1579) 23 µM

CCOP(=S)(OCC)SCCSCC
active: [4] 7.58 µM | [5] 22.2 µM
inactive: all other assays above

CNC(=O)Oc1cccc2c1OC(C)(C)O2
inactive: all assays above

CCCCOC(=O)c1ccccc1C(=O)O
active: [2] 32.8 µM | [4] 10.2 µM
inactive: all other assays above

CCOP(=S)(Oc1cnc(C(C)(C)C)nc1)OC(C)C (stereo unspecified)
active: [4] 4.96 µM | [5] 11.5 µM | CYP2E1 (gene 1571) 26.8 µM | CYP4A11 (gene 1579) 50 µM
inactive: all other assays above

O=[N+]([O-])c1cc(C(F)(F)F)c(Cl)c([N+](=O)[O-])c1Nc1ncc(C(F)(F)F)cc1Cl
active: [2] 8.27 µM | [4] 13 µM | [5] 26 µM | CYP2C8 (gene 1558) 26.8 µM | CYP2C9 (gene 1559) 17.8 µM | CYP2E1 (gene 1571) 13.1 µM | CYP4A11 (gene 1579) 27.6 µM
inactive: Caspase-3 (Homo sapiens) | [1] | [3]
